Among the data in PubChem BioAssay AID588398 (Broad Institute, 2011) are outcome values, retold here.

Structures are written as SMILES. Screen size: about 1,200 compounds; about 110 (9.2%) were called active. Inconclusive results (about 8%) are left out.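 How the source made its calls: active means pathway reporter half-maximal dose under half the control reporter's, or control reporter unaffected while pathway reporter is inhibited; inconclusive means either signal flat at 30 to 70% inhibition or poorly fitted; inactive means the rest.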 These entries were drawn from the full list. Measured potencies and affinities stand elsewhere.

This assay is described as follows: TES1-eGFP NF-kB reporter inhibition versus Tet-On dsRED, dose response, selectivity assay for LMP1 NF-kB inhibitor project, imaging, HEK293T, dual-color eGFP/dsRED, cherry-picks (AID 588398). The following applies: 48 h; HEK293T Tet-On dsRED counter-screen channel, at 19.5 µM (top of the series). For orientation: Counterscreens check selectivity or assay interference.
On to `COc1cc(/C=N/NC(=S)Nc2cccc(C(=O)O)c2)ccc1O`, for which the outcome was inactive.
Under `O=C(Nc1ccc(C(=O)N2CCOCC2)cc1)Nc1cccc(C(F)(F)F)c1` stands “inactive”.
Under `O=C(NC1=NCCS1)c1cc2ccccc2o1` stands “inactive”.
For the compound `COc1cc2c(cc1OC)-c1cc(Nc3ccc4c(c3)OCCO4)nc(=O)n1CC2`, the compound was classed as inactive.
Under `COc1ccccc1-n1c(-c2ccccc2)n[nH]c1=S` stands “inactive”.
Under `COc1ccc(/C(CC2OC(=O)c3ccccc32)=N\NC(N)=O)cc1` (centres undefined) stands “inactive”.
Under `COc1ccc(N/N=C/c2c(C(=O)O)ccc3ccccc23)cc1` stands “inactive”.
For `COc1ccccc1C=NN=Cc1ccccc1O`, the outcome was inactive.
With `O=C(Nc1ccc(F)c(F)c1)C1CCCCC1`, the compound was called inactive.
Under `CCCSc1ccc([C@@H]2[C@H]3C(=O)N(C)C(=O)[C@H]3[C@]3(C(=O)OC)CCCN23)cc1OC` stands “inactive”.
With `CC[C@]1(C(=O)OC)[C@H]2C(=O)N(Cc3ccccc3)C(=O)[C@H]2[C@H]2CN=C(SCc3ccc(Cl)cc3)N21`, the compound was classed as inactive.
In the case of `COc1ccc(-n2c(C)c(C(C)=O)c3cc(OC(C)=O)ccc32)cc1`, the result was inactive.
Under `COc1ccc(S(=O)(=O)N2CCC(C(=O)NC3CC3)CC2)cc1OC` stands “inactive”; under `O=C(C1CCCCC1)N1CCN(c2ccnc3cc(Cl)ccc23)CC1`, “inactive”.
Regarding `C[n+]1c2n(c3ccccc31)N=C(c1cc(C(C)(C)C)c(O)c(C(C)(C)C)c1)CS2`, the compound was called inactive.
Under `CC(=NNc1nc2ccccc2s1)c1ncccn1` stands “inactive”.
For the compound `CC(=NNc1nc2ccccc2o1)c1ncccn1`, the call was inactive.
As to `Brc1cccc(-c2cnco2)c1`, the compound was called inactive.
Under `COc1ccc(NC(=O)Cn2nnc(C(=O)NCc3ccccc3)c2N)c(OC)c1` stands “inactive”.
As for `COc1ccccc1NC(=O)C(=O)N/N=C(\C)CC(=O)Nc1ccccc1C(F)(F)F`, the compound was classed as inactive.
Under `COC(=O)c1cccc(COC(=O)c2ccccc2NC(=O)c2ccco2)c1` stands “inactive”; under `Cn1c(=O)c2c(nc(NCc3ccco3)n2C/C=C/c2ccccc2)n(C)c1=O`, “inactive”; under `O=C(CCS(=O)(=O)c1ccccc1)Nc1nccs1`, “inactive”.
For the compound `Oc1c(N=NC(=S)Nc2ccccc2F)c2ccccc2n1Cc1cccc(Cl)c1`, the compound was called inactive.
Under `CCCCCCNC(=O)O[C@]12C[C@@H](C(=O)OC)[C@@H](C(=O)OC)C[C@@]1(O)CN(S(=O)(=O)c1ccc(C)cc1)C2` stands “inactive”; under `CCN1CCN(Cc2ccc(NC(=O)c3ccc(C)c(NC(=O)c4ccno4)c3)cc2C(F)(F)F)CC1`, “inactive”.
Under `Oc1c(N=NC(=S)Nc2ccccc2F)c2ccccc2n1Cc1ccc(F)cc1` stands “inactive”.
`CCCN(CC)c1ncnc2[nH]ncc12`: the compound was called inactive.
`Cc1ccccc1-n1nc(C)c2cc(C(=O)NC3CC3)sc21`: the compound was classed as inactive.
Under `Cc1ccc(N2C(=O)c3ccccc3C2Nc2cccnc2)nc1` (centres undefined) stands “inactive”; under `O=C(c1ccc(C#CC2(O)CCCCC2)cc1)N1CCN(C(c2ccccc2)c2ccccc2)CC1`, “inactive”.
Under `COc1ccc(C(c2c(C)n(C)n(-c3ccccc3)c2=O)c2c(C)n(C)n(-c3ccccc3)c2=O)c(OC)c1OC` stands “inactive”; under `Cc1ccccc1C(=O)NC(=S)Nc1ccc(N2CCN(C(=O)c3ccccc3)CC2)cc1`, “inactive”; under `COc1cccc(/C=N\NC(=O)c2ccc(C)nc2)c1`, “inactive”.
Under `O=C(N/N=C/c1c(O)ccc2ccccc12)c1cccnc1` stands “inactive”; under `CC(CN1CCCCC1)OC(=O)c1ccc2c(c1)OCO2` (centres undefined), “inactive”; under `N=C1S/C(=C\c2ccccc2)C(=O)N1c1ccc(F)cc1`, “inactive”.
For `CN(C)S(=O)(=O)c1cccc(NC(=O)c2n[nH]c(=O)c3ccccc23)c1`, the result was inactive.
Take `Cc1c(NC(=O)c2cc(-c3cccs3)nc3ccccc23)c(=O)n(-c2ccccc2)n1C`: the compound was classed as inactive.
For the compound `CCOc1ccc(-c2cc(C(=O)N/N=C/c3ccc(O)cc3)c3ccccc3n2)cc1`, the compound was called inactive.
Under `Cc1ccc(-c2cc(C(=O)N/N=C/C=C/c3ccco3)c3ccccc3n2)cc1C` stands “inactive”; under `O=[N+]([O-])c1cccc(-c2ccc(/C=N/Nc3nc(N4CCCCC4)nc(N4CCCCC4)n3)o2)c1`, “inactive”.
Take `O=C(COC(=O)c1ccc(S(=O)(=O)NCc2ccco2)cc1)Nc1ccc(Cl)cn1`: the compound was classed as inactive.
Under `CCOC(=O)/C=C(\C)Sc1cc(=O)oc2ccccc12` stands “inactive”.
Under `COc1ccc([C@H]2N[C@]3(CCCN(Cc4ccco4)C3=O)[C@H]3C(=O)N(Cc4ccccc4)C(=O)[C@@H]23)cc1` stands “inactive”.
Under `Cc1ccc(NC(=O)NNS(=O)(=O)c2ccc(Br)cc2)cc1` stands “inactive”; under `CCN(Cc1ccncc1)C(=O)CCc1ccccc1`, “inactive”.
For `Cc1c(/C(O)=C2/C(=O)C(=O)N(CCN3CCOCC3)C2c2ccccn2)cnn1-c1ccccc1` (centres undefined), the compound was classed as inactive.
With `COC(=O)CCCC[C@@H]1SC[C@@H](NC(=O)OC)[C@@H]1NC(=O)OC`, the compound was called inactive.
Under `CN=C1S/C(=C\c2ccc(O)c(Br)c2)C(=O)N1C` stands “inactive”; under `C#CCN(C[C@@H]1[C@@H](OC(=O)NCC2CCCCC2)[C@@H](OC(=O)NCC2CCCCC2)Cn2c(=O)ccc(=O)n21)S(=O)(=O)c1ccc(C)cc1`, “inactive”; under `O=C(NOCc1ccccc1)c1ccc(Cl)cc1Cl`, “inactive”.
Under `S=C(NCC1CCCCC1)Nc1ccc(Oc2ccccc2)cc1` stands “inactive”; under `COc1ccc(C(=O)CN(CCC(=O)O)S(=O)(=O)c2ccc([N+](=O)[O-])cc2)cc1`, “inactive”; under `CCN(CC(=O)NCc1ccc(F)cc1)CC(=O)Nc1cc(S(=O)(=O)N(C)C)ccc1C`, “inactive”.
For the compound `O=C(Nc1ccc(N2CCOCC2)cc1)c1cn2ccccc2n1`, the call was inactive.
Under `Cc1sc2ncnc(N3CCC(C(=O)Nc4ccccc4C(C)(C)C)CC3)c2c1C` stands “inactive”.
Under `Cc1cccc(NC(=S)N=Nc2c(O)n(C)c3ccc(S(=O)(=O)N4CCOCC4)cc23)c1` stands “inactive”.
Under `C=CCn1c(O)c(N=NC(=S)Nc2ccccc2C)c2cc(S(=O)(=O)N3CCOCC3)ccc21` stands “inactive”; under `CN1C(=O)C(CC(=O)NC2CCCCC2)SC1=Nc1ccccc1` (centres undefined), “inactive”; under `COc1ccc(-c2ccc3c(c2)S(=O)(=O)c2cccc(C(=O)NCc4cc(C)oc4C(F)(F)F)c2C3=O)cc1OC`, “inactive”.
With `Cc1ccc(C(=O)Nc2cccc(C(F)(F)F)c2)cc1NC(=O)c1ccno1`, the compound was called inactive.
Turning to `CCOc1ccc(/C=N/Nc2cc(N3CCOCC3)ncn2)c(O)c1`, the outcome was inactive.
Consider `COc1cccc(C(=O)Nc2nc3ccccc3[nH]2)c1`, for which the outcome was inactive.
